Measured values taken from the supplement of paper PMC10849652.
About 7,900 targets were measured; listed, in parts, are those with a hit and a random draw of the rest. About 0.6% of all pairs of compound and target were hits.

Sequence of UniProt Q66K14 (Q66K14 whole entry, looked up): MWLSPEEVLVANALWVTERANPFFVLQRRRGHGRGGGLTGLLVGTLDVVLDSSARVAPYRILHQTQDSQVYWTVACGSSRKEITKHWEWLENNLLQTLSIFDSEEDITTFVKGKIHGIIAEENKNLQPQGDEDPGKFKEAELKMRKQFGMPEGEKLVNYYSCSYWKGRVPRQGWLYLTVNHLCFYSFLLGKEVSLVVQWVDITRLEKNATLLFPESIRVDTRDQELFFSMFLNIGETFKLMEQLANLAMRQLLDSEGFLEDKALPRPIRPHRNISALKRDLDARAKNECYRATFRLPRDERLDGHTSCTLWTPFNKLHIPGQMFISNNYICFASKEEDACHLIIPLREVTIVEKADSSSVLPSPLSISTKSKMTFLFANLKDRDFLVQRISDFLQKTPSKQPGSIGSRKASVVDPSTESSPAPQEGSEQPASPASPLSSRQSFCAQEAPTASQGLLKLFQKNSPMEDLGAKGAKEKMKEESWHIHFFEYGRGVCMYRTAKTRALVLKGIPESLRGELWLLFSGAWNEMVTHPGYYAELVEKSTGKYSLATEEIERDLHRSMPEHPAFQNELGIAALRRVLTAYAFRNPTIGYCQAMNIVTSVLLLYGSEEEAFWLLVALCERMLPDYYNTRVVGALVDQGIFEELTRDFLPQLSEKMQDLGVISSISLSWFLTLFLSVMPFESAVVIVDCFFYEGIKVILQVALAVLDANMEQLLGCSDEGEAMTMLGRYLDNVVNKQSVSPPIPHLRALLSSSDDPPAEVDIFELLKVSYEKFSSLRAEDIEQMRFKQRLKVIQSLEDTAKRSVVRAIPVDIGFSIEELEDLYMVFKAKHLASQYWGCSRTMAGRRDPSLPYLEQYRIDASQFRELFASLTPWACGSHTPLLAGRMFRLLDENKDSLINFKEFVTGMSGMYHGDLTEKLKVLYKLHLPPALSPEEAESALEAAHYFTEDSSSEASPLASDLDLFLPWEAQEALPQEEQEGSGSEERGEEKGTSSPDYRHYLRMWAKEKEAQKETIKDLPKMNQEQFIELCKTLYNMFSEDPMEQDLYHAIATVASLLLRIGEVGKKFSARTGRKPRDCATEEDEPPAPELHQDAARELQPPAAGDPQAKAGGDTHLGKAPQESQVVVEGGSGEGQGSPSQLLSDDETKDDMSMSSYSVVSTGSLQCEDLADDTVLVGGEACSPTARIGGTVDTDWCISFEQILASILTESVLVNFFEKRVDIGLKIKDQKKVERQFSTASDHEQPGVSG
Sequence of UniProt Q96DW6 (Q96DW6 whole entry, looked up): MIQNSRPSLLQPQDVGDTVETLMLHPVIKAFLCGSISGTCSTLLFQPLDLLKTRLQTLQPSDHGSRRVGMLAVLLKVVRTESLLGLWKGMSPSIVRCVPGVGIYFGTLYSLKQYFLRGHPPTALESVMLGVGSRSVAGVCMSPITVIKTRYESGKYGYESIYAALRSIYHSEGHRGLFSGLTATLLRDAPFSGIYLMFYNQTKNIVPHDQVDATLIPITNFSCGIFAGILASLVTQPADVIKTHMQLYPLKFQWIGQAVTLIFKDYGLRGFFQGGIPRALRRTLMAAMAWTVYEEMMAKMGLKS
Sequence of UniProt Q01130 (Q01130 whole entry, looked up): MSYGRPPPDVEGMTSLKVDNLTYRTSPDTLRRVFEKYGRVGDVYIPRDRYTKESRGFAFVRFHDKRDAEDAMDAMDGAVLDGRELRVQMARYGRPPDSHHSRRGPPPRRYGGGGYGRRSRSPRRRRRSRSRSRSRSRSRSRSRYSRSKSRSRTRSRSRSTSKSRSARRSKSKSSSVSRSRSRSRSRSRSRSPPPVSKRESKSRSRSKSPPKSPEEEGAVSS
Sequence of UniProt P56962 (P56962 whole entry, looked up): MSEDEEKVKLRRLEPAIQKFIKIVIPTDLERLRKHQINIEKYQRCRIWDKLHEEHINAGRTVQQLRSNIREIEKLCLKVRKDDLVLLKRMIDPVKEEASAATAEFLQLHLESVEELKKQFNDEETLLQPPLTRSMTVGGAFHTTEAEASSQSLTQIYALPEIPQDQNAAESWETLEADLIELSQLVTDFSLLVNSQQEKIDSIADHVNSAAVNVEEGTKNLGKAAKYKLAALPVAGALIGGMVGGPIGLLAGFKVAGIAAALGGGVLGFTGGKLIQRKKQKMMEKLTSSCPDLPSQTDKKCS
Sequence of UniProt P35610 (P35610 whole entry, looked up): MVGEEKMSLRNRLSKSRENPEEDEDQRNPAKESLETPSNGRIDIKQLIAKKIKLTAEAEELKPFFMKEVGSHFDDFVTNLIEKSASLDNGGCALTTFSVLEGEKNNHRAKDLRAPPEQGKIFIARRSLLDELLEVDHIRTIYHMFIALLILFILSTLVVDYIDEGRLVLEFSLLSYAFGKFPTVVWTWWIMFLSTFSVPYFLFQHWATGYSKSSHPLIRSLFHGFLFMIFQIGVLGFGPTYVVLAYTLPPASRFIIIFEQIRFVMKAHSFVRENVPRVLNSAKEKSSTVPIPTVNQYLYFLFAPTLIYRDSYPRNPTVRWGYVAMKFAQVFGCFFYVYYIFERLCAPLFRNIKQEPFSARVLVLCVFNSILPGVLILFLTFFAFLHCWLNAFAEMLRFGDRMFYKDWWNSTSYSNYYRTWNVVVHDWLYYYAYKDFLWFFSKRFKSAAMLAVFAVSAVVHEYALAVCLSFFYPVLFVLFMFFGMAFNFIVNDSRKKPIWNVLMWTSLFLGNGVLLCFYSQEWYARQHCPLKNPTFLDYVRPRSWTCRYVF
Sequence of UniProt P05455 (P05455 whole entry, looked up): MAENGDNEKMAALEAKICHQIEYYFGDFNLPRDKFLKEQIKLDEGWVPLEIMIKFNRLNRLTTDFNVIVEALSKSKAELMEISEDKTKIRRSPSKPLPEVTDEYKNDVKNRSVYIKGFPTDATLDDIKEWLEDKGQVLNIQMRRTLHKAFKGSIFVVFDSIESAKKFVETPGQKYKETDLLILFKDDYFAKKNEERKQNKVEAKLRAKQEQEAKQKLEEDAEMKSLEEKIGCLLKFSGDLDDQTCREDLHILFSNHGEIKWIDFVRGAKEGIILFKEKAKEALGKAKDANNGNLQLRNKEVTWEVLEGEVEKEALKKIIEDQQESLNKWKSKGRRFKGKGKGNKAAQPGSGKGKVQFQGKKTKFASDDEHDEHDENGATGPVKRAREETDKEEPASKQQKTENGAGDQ
Sequence of UniProt Q92581 (Q92581 whole entry, looked up): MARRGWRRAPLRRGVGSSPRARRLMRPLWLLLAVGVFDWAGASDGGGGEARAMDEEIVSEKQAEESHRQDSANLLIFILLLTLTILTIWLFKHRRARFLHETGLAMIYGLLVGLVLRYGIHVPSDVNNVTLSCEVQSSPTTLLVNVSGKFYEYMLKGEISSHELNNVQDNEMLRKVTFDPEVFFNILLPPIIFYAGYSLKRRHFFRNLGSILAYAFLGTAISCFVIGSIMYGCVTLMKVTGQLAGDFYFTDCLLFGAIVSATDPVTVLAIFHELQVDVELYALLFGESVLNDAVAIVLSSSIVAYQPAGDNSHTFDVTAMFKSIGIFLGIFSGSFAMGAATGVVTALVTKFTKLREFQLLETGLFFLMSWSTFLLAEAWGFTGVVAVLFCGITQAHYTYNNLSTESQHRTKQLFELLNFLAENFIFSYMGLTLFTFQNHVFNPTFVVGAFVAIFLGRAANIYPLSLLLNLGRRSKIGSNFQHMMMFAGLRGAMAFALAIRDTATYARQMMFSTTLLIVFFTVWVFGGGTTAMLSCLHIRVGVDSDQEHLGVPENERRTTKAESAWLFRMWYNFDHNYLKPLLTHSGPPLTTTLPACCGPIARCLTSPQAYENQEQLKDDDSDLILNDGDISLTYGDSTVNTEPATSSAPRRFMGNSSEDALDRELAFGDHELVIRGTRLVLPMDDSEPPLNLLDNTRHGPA
Sequence of UniProt Q9Y5X3 (Q9Y5X3 whole entry, looked up): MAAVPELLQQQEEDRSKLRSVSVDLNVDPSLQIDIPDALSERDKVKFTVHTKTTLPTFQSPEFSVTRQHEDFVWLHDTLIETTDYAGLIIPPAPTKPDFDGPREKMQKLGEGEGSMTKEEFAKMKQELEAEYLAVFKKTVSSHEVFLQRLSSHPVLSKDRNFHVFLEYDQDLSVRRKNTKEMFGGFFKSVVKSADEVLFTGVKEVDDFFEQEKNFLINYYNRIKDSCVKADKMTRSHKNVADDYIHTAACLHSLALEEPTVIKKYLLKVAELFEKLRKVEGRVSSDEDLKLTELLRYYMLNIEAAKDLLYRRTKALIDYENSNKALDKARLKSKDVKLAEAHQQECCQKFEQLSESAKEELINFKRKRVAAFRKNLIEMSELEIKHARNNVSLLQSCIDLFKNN
Sequence of UniProt Q15208 (Q15208 whole entry, looked up): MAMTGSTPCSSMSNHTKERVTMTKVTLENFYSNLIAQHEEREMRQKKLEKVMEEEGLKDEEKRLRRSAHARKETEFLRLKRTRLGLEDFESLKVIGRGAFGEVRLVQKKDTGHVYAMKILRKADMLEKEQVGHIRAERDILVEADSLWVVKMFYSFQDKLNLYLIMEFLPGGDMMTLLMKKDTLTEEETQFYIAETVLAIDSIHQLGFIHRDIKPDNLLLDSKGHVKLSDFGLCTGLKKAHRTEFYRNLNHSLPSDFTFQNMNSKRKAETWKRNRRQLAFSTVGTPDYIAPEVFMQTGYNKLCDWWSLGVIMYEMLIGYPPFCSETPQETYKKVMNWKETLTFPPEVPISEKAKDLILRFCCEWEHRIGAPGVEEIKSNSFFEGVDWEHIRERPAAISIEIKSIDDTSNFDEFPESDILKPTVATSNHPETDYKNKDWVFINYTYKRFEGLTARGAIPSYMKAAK
Sequence of UniProt Q9BSF4 (Q9BSF4 whole entry, looked up): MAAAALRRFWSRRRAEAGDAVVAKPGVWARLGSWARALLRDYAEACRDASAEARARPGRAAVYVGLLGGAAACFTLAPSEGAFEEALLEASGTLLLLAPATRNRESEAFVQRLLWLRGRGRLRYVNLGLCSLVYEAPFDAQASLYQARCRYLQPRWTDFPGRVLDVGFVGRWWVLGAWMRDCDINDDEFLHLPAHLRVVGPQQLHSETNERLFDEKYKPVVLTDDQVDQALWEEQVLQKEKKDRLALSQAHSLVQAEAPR
Sequence of UniProt Q8N5G0 (Q8N5G0 whole entry, looked up): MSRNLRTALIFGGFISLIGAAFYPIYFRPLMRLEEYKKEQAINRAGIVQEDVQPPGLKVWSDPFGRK

These targets were tested with c1cn2cc(-c3ccc4cn[nH]c4c3)nc(Nc3ccc(N4CCOCC4)cc3)c2n1 [entospletinib] (assay: log2 fold change, soluble protein after heating vs DMSO (PISA); higher = thermal stabilisation; K562 cells, 10 uM, 30 min; active = over 0.2 and 3.5 SD of the protein, either way, in both replicates (recomputed)).
Outline: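 Soluble protein was defined as the supernatant after 21,000xg for 90 min. It came from K562 cells at 2×10^6 cells/mL given 10 μM compound for 30 min, heated in aliquots for 3 min across 48°C-58°C, pooled, and extracted in PBS with 0.5% NP-40 at 4°C, and was quantified by TMTpro 16plex LC-MS/MS with equalised channel sums. Thermal stability against control samples, from duplicates, is reported as log2 fold change.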
In the case of SMIM20 isoform 2 (UniProt Q8N5G0), the log2 fold change was 0.008 (inactive). For SUCLG1 (UniProt P53597), the log2 fold change was -0.041 (inactive). TIMM29 (UniProt Q9BSF4) was tested, and the log2 fold change was 0.033 (inactive). In the case of TBC1D9B (UniProt Q66K14), the log2 fold change was 0.138 (inactive). STK26 (UniProt Q9P289) was tested, and the log2 fold change was -0.022 (inactive). In the case of TBC1D24 (UniProt Q9ULP9), the log2 fold change was 0.004 (inactive). With TBRG4 (UniProt Q969Z0) the log2 fold change was -0.027 (inactive). With TLK2 isoform 2 (UniProt Q86UE8) the log2 fold change was 0.03 (inactive). For SLIRP (UniProt Q9GZT3), the log2 fold change was 0.134 (inactive). In the case of SNX5 (UniProt Q9Y5X3), the log2 fold change was -0.002 (inactive). With SMG1 (UniProt Q96Q15) the log2 fold change was -0.004 (inactive). With SOAT1 (UniProt P35610) the log2 fold change was 0.079 (inactive). With SLC30A7 (UniProt Q8NEW0) the log2 fold change was -0.201 (inactive). With SLC25A38 (UniProt Q96DW6) the log2 fold change was -0.02 (inactive). With TELO2 (UniProt Q9Y4R8) the log2 fold change was 0.044 (inactive). With TJP1 (UniProt Q07157) the log2 fold change was 0.009 (inactive). In the case of SPECC1 (UniProt Q5M775), the log2 fold change was 0.085 (inactive). With SSB (UniProt P05455) the log2 fold change was -0.051 (inactive). TFRC (UniProt P02786) was tested, and the log2 fold change was 0.022 (inactive). With SLC25A36 (UniProt Q96CQ1) the log2 fold change was 0.022 (inactive). TM9SF4 (UniProt Q92544) was tested, and the log2 fold change was 0.022 (inactive). TECR (UniProt Q9NZ01) was tested, and the log2 fold change was -0.018 (inactive). In the case of STX17 (UniProt P56962), the log2 fold change was -0.071 (inactive). In the case of TFB2M (UniProt Q9H5Q4), the log2 fold change was -0.011 (inactive). With STK38 (UniProt Q15208) the log2 fold change was -0.033 (inactive). For TBC1D20 isoform 3 (UniProt Q96BZ9), the log2 fold change was -0.065 (inactive). With SYNE1 (UniProt Q8NF91) the log2 fold change was -0.141 (inactive). With SUGP1 (UniProt Q8IWZ8) the log2 fold change was -0.04 (inactive). In the case of STAT5A (UniProt P42229), the log2 fold change was -0.087 (inactive). For SNX2 isoform 2 (UniProt O60749), the log2 fold change was -0.255 (inactive). In the case of SRSF2 (UniProt Q01130), the log2 fold change was 0.071 (inactive). In the case of SUCLA2 (UniProt Q9P2R7), the log2 fold change was -0.048 (inactive). With SPR (UniProt P35270) the log2 fold change was 0.057 (inactive). In the case of SLC39A11 (UniProt Q8N1S5), the log2 fold change was -0.458 (active). With SLC9A6 isoform 3 (UniProt Q92581) the log2 fold change was 0.052 (inactive).
